According to PubChem BioAssay (EPA / NIEHS):
Activity calls are given as the source filed them. The calls were made as follows: active = hit-call score of the fitted dose curve at least 0.9, where 1 is the maximum; inactive = score below 0.9.

The compounds below were run against PGR (gene 5241) (UniProt P06401) (assay: TOX21_PR_LUC_Followup_Agonist: Tox21 HEK293 Progesterone Receptor (PR) Agonism Luciferase Follow-Up Assay (AID 2283937)).
Source text: TOX21_PR_LUC_Followup is a secondary assay for specificity for the TOX21_PR_BLA_Agonist assay. To differentiate true PR agonists from cytotoxic substances, this follow up assay is multiplexed with a cell viability assay.TOX21_PR_LUC_Followup_Agonist is one of one assay component(s) measured or calculated from the TOX21_PR_LUC_Followup assay. It is designed to make measurements of luciferase induction, a form of inducible reporter, as detected with bioluminescence signals by CellTiter-Glo Luciferase-coupled ATP quantitation technologyData from the assay component TOX21_PR_LUC_Followup_Agonist was analyzed into 1 assay endpoint. This assay endpoint, TOX21_PR_LUC_Followup_Agonist, was analyzed in the positive analysis fitting direction relative to DMSO as the negative control and baseline of activity. Using a type of inducible reporter, gain-of-signal activity can be used to understand changes in the reporter gene as they relate to the gene NR3C3. Furthermore, this assay endpoint can be referred to as a primary readout, because the performed assay has only produced 1 assay endpoint. To generalize the intended target to other relatable targets, this assay endpoint is annotated to the nuclear receptor target family, where the subfamily is steroidal.
Quality Control Precautions: Maintain cells below 85-90% confluence in culture medium. For assay purpose, the cells should be cultured in assay medium with 10% charcoal stripped FBS for 5 days with alternate day medium changed to fresh medium. Especially while in assay culture, the cells should not reach more than 85% confluence as they would become harder to detach if they reach over confluence.Assay Protocol: HEK293-PR-A-luc cells were dispensed at 3,000 cells/5 uL/well of culture medium into white wall/solid-bottom 1536-well plates using a Multidrop Combi (ThermoFisher Scientific, Waltham, MA) dispenser. After the assay plates were incubated at 37C and […] for 5 h, 23 nL of compounds dissolved in DMSO, positive controls or DMSO only was transferred to the assay plate by a Pintool station (Kalypsys, San Diego, CA). The plates were incubated at 37C and […] for 16 h. Then 4 uL of ONE-Glo reagent (Promega, Madison, WI) was added to each plate using a BioRAPTR Flying Reagent Dispenser (FRD) workstation (Beckman Coulter, Indianapolis, IN, USA) and luminescence was quantified on a ViewLux (PerkinElmer, Shelton, CT) plate reader after 30 min incubation at room temperature.

Chain of PGR (gene 5241) (P06401 whole entry, looked up): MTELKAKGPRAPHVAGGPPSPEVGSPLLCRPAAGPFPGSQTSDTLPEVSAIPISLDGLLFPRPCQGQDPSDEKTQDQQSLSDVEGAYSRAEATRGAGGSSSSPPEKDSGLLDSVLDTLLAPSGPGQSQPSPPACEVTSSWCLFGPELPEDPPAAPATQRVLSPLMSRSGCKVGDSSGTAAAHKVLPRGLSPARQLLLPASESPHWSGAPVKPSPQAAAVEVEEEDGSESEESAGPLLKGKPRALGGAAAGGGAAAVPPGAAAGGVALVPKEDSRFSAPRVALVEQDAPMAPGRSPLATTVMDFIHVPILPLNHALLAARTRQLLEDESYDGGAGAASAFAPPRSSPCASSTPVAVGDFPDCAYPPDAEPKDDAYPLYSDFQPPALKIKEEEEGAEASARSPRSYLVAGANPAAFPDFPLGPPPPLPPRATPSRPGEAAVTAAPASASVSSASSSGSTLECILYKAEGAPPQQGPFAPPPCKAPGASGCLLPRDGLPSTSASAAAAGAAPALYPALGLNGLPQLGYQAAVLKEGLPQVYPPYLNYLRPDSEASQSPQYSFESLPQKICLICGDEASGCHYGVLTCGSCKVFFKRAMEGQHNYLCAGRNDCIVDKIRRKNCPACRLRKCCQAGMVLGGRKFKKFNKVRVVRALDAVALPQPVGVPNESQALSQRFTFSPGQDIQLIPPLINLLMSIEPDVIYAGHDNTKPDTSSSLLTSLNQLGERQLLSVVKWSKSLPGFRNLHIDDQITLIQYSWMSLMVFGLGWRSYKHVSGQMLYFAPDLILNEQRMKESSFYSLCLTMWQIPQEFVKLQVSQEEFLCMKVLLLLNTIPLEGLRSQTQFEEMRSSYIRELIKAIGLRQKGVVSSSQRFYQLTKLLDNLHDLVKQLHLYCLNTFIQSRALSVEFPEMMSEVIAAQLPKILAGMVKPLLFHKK

SMILES	AC50	outcome
CC[C@]1(O)CC[C@H]2[C@@H]3CCC4=CCCC[C@@H]4[C@H]3CC[C@@]21C	42.1 nM (active)	–
O=C(CBr)Nc1ccc(Cl)cc1C(=O)c1ccccc1F	–	inactive
C#C[C@]1(O)CC[C@H]2[C@@H]3CCC4=CC(=O)CCC4=C3C=C[C@@]21CC	1.56 nM (active)	–
C[C@]12Cc3cn[nH]c3C[C@@H]1CC[C@@H]1[C@@H]2CC[C@@]2(C)[C@H]1CC[C@]2(C)O	3480 nM (active)	–
CCC(=O)O[C@@H]1C=C2CCC3C(CCC4(C)C3CC[C@@H]4OC(=O)CC)C2CC1 (stereo partly drawn)	165 nM (active)	–
N#Cc1cc(I)c(O)c(I)c1	–	inactive
C[C@]12CC[C@H]3[C@@H](CCC4=CC(=O)CC[C@@H]43)[C@@H]1CC[C@@H]2OC(=O)CCc1ccco1	27.5 nM (active)	–
CCOP(=S)(OCC)Oc1cc(Cl)c(Br)cc1Cl	–	inactive
CC(=O)O[C@H]1CC[C@@]2(C)C(=CC[C@@H]3[C@@H]2CC[C@]2(C)C(=O)CC[C@@H]32)C1	–	inactive
C[C@]12CC[C@H]3[C@@H](CCC4=CC(=O)CC[C@@H]43)[C@@H]1CC[C@@H]2OC(=O)CCC1CCCCC1	73.1 nM (active)	–
C[C@]12Cc3nonc3C[C@@H]1CC[C@@H]1[C@@H]2CC[C@@]2(C)[C@H]1CC[C@]2(C)O	862 nM (active)	–
O=[N+]([O-])c1ccc2ccc3cccc4ccc1c2c34	–	inactive
Nc1ccc(Cl)cc1C(=O)c1ccccc1F	–	inactive
C=C1C[C@@H]2[C@H](CC[C@]3(C)C(=O)CC[C@@H]23)[C@@]2(C)C=CC(=O)C=C12	–	inactive
C[C@]12CC[C@H]3[C@@H](CC[C@@]45O[C@@H]4C(O)=C(C#N)C[C@]35C)[C@@H]1CC[C@@H]2O	–	inactive
COc1ccc2c(c1OC)CN1CCc3cc4c(cc3C1C2)OCO4 (stereo not drawn)	–	inactive
O=C1C(Cl)C(CCl)CN1c1cccc(C(F)(F)F)c1 (stereo not drawn)	–	inactive
CCOC(=O)C1(c2ccccc2)CCN(CCC(C#N)(c2ccccc2)c2ccccc2)CC1	–	inactive
